The list is not random: actives were taken first. Their share in the collection is about 2.4%.
D2 PAM-1 = positively modulates the human D2 dopamine receptor allosterically. potentiation, % at 10 µM. HEK293 T-REx D2, calcium flux, EC20 dopamine potentiation. 340,000 tested, 0.34% active;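 active means potentiation over 3 SD above the plate norm, cut at about 30% in these data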
Target sequence (P14416 whole entry, looked up): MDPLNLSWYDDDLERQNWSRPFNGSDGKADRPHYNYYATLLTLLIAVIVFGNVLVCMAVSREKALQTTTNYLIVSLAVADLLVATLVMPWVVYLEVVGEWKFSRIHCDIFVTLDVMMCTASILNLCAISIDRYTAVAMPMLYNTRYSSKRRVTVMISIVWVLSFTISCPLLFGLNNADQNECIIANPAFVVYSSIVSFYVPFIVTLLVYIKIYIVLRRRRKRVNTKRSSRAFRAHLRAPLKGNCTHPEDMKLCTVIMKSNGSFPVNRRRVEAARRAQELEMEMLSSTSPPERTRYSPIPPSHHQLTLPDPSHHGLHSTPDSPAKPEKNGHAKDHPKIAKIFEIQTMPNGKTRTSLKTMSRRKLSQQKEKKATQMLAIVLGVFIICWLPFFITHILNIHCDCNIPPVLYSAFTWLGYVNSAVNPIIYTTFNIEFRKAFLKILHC
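Primary screen. Calcium kinetics in induced HEK293 T-REx D2 cells: compound pre-addition 180 s, EC20 dopamine, 180 s more.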
D2 antag = antagonizes the human D2 dopamine receptor | HEK293 TREx D2 cells, calcium flux, dopamine EC80 | inhibition, % at 10 µM | 340,000 tested, 2% active | AID 485344; in the data active means inhibition above about 30%; inactive means below that, where a call was filed
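Read-out: kinetic calcium fluorescence (1 cycle/s) in inducible HEK293 T-REx D2 cells after an EC80 dopamine addition that followed 180 s compound preincubation. Loss of the dopamine response indicates antagonism.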
D2 ag-1 = activates the human D2 dopamine receptor; P14416; HEK293 T-REx D2 cells, calcium flux agonist mode; activation, % at 2 µM; 340,000 tested, 0.53% active;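 active means activation over 3 SD above normal in the single-dose calcium agonist read, cut at about 30% in these data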
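Agonism is scored from calcium flux in a force-coupled, inducible HEK293 cell line expressing D2, read kinetically for 180 s after compound addition against dopamine controls.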
D2 PAM-2 = potentiates the human D2 dopamine receptor allosterically | P14416 | 360,000 tested, 0.23% active | AID 624464 | potentiation, % (no concentration beside the values) | DiscoveRx D2 beta-arrestin cells, luminescence, 90 min; 100% = 57 uM dopamine signal; in the data active means potentiation above about 50%; inconclusive means mostly about 30% to 49%
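PathHunter beta-arrestin assay in DiscoveRx D2 cells. Compounds were added with an EC20 of dopamine (50 nM final) for 90 min at 37 deg C. Luminescence was read 1 h after detection reagent, with 57 uM dopamine as the EC100 control.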
D2 ag-2 = activates the human D2 dopamine receptor. P14416. 360,000 tested, 0.084% active. DiscoveRx PathHunter D2 beta-arrestin, luminescence, 90 min; 100% = 57 uM dopamine signal. activation, % (test concentration not listed). AID 624465; in the data active means activation above about 40%; inconclusive means between about 15% and that limit
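Agonist mode: compounds alone added to overnight-plated D2 PathHunter cells for 90 min at 37 C, with 57 uM final dopamine (EC100) defining full response. Beta-arrestin recruitment detected by chemiluminescent reagent, read after 1 h at ambient temperature.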
Hits are given with their value; - = inactive; ? = inconclusive; . = not tested or not shown.

SMILES | D2 PAM-1 | D2 antag | D2 ag-1 | D2 PAM-2 | D2 ag-2
Cc1cc(C)c2c(CC(=O)Nc3c(C(=O)c4ccc(F)cc4)oc4ccccc34)coc2c1 | - | . | - | . | .
Oc1c(C(c2ccc(Cl)cc2)N2CCOCC2)sc2nc(-c3ccco3)nn12 (configuration not stated) | - | . | - | . | .
Cn1c(=O)c2sccc2n2c(CCCC(=O)NCc3ccc(F)cc3)nnc12 | 33 | - | - | - | -
O=C(/C=C/c1cccc([N+](=O)[O-])c1)NCC1CCCO1 (configuration not stated) | - | 60 | - | - | -
O=C(Nc1nnc(S(=O)(=O)N2CCCC2)s1)c1ccccc1Cl | - | 34.9 | - | - | -
O=C(NCCN1CCOCC1)c1cc2sccc2n1Cc1ccc(F)cc1 | - | 38 | - | - | -
Fc1cccc2sc(Nc3nnc(-c4ccccc4)o3)nc12 | - | 43 | - | - | -
CCc1ccccc1NC(=O)Cn1cc(S(=O)(=O)N2CCCC2)c(S(=O)(=O)N2CCCC2)c1 | - | . | - | . | .
O=C(CNS(=O)(=O)c1ccccc1)OCC(=O)c1ccc([N+](=O)[O-])cc1 | - | - | - | - | -
COc1ccc(O)c(C(=O)c2cc(C(=O)NCCc3ccccc3)c(=O)n(CCc3ccccc3)c2)c1 | - | - | - | 69.3 | -
O=C(NC1CCN(C(=O)Nc2cccc(Cl)c2)CC1)C1CCCCC1 | - | - | - | - | -
CCCOc1cc(N)ccc1C(=O)OCCN(CC)CC | - | - | - | - | -
CCOc1ccc2ccccc2c1/C=N\NC(=O)c1ccc([N+](=O)[O-])cc1 | - | 39 | - | - | -
Cc1nn(-c2ccccc2)c(OC(=O)c2ccc(Br)cc2)c1S(=O)(=O)c1ccccc1 | - | . | . | . | .
CCOC(=O)C1(CCc2ccccc2)CCN(C(=O)CN2CCOC2=O)CC1 | - | 37 | - | - | -
N#C/C(=C/c1ccc(-c2ccc(S(N)(=O)=O)cc2)o1)c1nc2ccccc2s1 | - | - | 115 | - | -
Cc1ccc(C(=O)NC2CC3CCC(C2)N3Cc2ccco2)cc1 (configuration not stated) | - | - | - | - | -
Cc1ccc(C)c(Cn2c(=O)n(CCCCC(=O)NCc3ccccc3Cl)c(=O)c3ccccc32)c1 | - | . | . | . | .
Cc1cccn2c(=O)c3cc(C(=O)N4CC(C)CC(C)C4)sc3nc12 (configuration not stated) | 37.9 | - | - | - | -
CC(=O)c1ccc(S(=O)(=O)N2CCN(C(=O)c3ccc(-n4nc(C)c(Cl)c4C)cc3)CC2)cc1 | - | 31 | - | - | -
CC(O)CNc1nc2c(c(=O)n(Cc3ccc(Br)cc3)c(=O)n2C)n1C (configuration not stated) | - | - | - | 52 | -
CC(=O)NC1CC2CCCC(C1)N2CC(=O)NCc1ccc(F)cc1 (configuration not stated) | - | - | - | - | -
CCCCC[n+]1ccn(-c2nc3ccccc3nc2[N-]S(=O)(=O)c2ccc(C)cc2)c1 | - | 37.7 | - | - | -
CC1(OC(=O)C2CCCC2)C(=O)C=C2C=C(c3ccsc3)N(c3ccccc3)C=C2C1=O (configuration not stated) | - | 36 | - | - | -
CC(=O)c1ccccc1OCCCCN1CCCCC1 | - | 58 | - | - | -
SMILES | D2 PAM-1 | D2 antag | D2 ag-1 | D2 PAM-2 | D2 ag-2
CCCCCn1c(NCc2ccco2)nc2ccccc21 | - | 34 | - | - | -
CCOC1(OCC)C(c2ccc(Cl)cc2)C(C#N)(C#N)C1(OCC)OCC (configuration not stated) | - | 38 | - | - | -
Clc1ccccc1CN1CCN(CCCc2ccccc2)CC1 | - | 65 | - | - | -
CCc1ccc(NC(=O)c2cc3c([nH]c2=O)CC(C)(C)CC3=O)cc1 | - | . | - | . | .
c1ccc2c(OCCCN3CCCCCC3)cccc2c1 | - | 74 | - | - | -
Oc1ccc(Cl)cc1C=Nc1ccccc1Br | - | - | - | - | -
COc1ccc(CNc2nc(=S)[nH]c3cc(OC)c(OC)cc23)cc1 | - | 34 | - | - | -
c1ccc(CC2CCN(Cc3ccccn3)CC2)cc1 | - | 30 | - | - | -
Cc1cccc(CNC(=O)Cc2ccc(NC(=O)N3CCCCc4ccccc43)cc2)c1 | - | . | - | . | .
CCOc1ccc2oc(=O)cc(CN3CCN(c4ccc(Cl)cc4)CC3)c2c1 | - | . | - | . | .
COc1ccc(OCC(O)CN2C(=O)NC(C)(C)C2=O)cc1 (configuration not stated) | - | 31 | - | - | -
CCOC(=O)c1sc(NC(=O)c2ccncc2)c(C#N)c1C | 31 | - | - | ? | -
C=CCN1C(=O)C(CC(=O)O)SC1=Nc1ccc(N=Nc2ccccc2)cc1 (configuration not stated) | 39 | - | - | - | -
CC1CCCN(CCCNC(=O)c2coc3nc4ccccc4nc23)C1 (configuration not stated) | - | 33 | - | - | -
c1ccc(C2=NN(c3ccccc3)CC2)cc1 | - | - | - | - | -
CCN1C(=O)/C(=C\C=C\c2ccccc2[N+](=O)[O-])SC1=S | - | - | - | - | -
Cc1cccc(CNC(=O)c2ccc(C)c(-n3c(C)nc4cccnc43)c2)c1 | - | . | - | . | .
COC(=O)C(CCSC)NC(=O)c1cc2c(n(-c3ccc(C)cc3)c1=O)CC(C)(C)CC2=O (configuration not stated) | - | . | - | . | .
O=C(CCCn1c(=O)[nH]c2ccccc2c1=O)NC1CCCCCC1 | - | - | - | - | -
CCC(=O)N1CCc2cc(S(=O)(=O)N3CCCC3)ccc21 | - | - | - | - | -
CC1CCN(CCCNC(=O)CCc2nnc3n(CCc4ccccc4)c(=O)c4ccccc4n23)CC1 | - | 61 | - | - | -
Brc1cccc(OCCN2CCOCC2)c1 | - | - | - | - | -
O=C(N/N=C/C(Br)=C\c1ccccc1)c1ccc2nc[nH]c2c1 | - | 34.4 | - | - | -
CCCn1ccc2c(OCC(=O)Nc3cc(C)ccc3C)cccc2c1=O | . | . | - | . | .
CC1(c2ccc(OC(F)F)cc2)NC(=O)N(CC(=O)Nc2cccc(F)c2)C1=O (configuration not stated) | - | - | 33 | - | -
SMILES | D2 PAM-1 | D2 antag | D2 ag-1 | D2 PAM-2 | D2 ag-2
COc1ccc([N+](=O)[O-])cc1NC(=S)NC(NC(C)=O)C(Cl)(Cl)Cl (configuration not stated) | - | - | - | - | -
COC1CCCCC1NS(=O)(=O)c1ccc(Cl)cc1 (configuration not stated) | - | 31 | - | - | -
CCC(=O)Nc1ccc(N/C(N)=N/c2nc(C)cc(C)n2)cc1 | - | - | - | - | -
C=Cc1ccc(Cn2c(C(=O)O)c(CNCc3ccccc3)c3ccc(OC)cc32)cc1 | - | . | - | . | .
CCCN(CCC)S(=O)(=O)c1ccc2c(c1)N(CC(=O)NCc1ccc(F)cc1Cl)C(=O)CS2 | - | . | - | . | .
CC(=O)Nc1ccc(CN2CCN(c3cccc(C(F)(F)F)c3)CC2)cc1 | - | 42.7 | - | - | -
CCCCOc1ccccc1N1CCN(CCCN2C(=O)C3CCCN3C2=O)CC1 (configuration not stated) | - | 76.2 | - | - | -
